# Experimental data taken from the supplement of paper PMC13380429.
# A number with no mark means an inactive call.
# Tested on: Vero E6 infected with SARS-CoV-2
# Experiment: inhibition of SARS-CoV-2 cytopathic effect; higher = more antiviral protection, active = above 15
# Details: 48 h
SMILES,inhibition of SARS-CoV-2 cytopathic effect (1 nM),inhibition of SARS-CoV-2 cytopathic effect (8.33 nM),inhibition of SARS-CoV-2 cytopathic effect (100 nM),inhibition of SARS-CoV-2 cytopathic effect (833.33 nM),inhibition of SARS-CoV-2 cytopathic effect (10000 nM)
COc1cc2nc(N3CCN(C(=O)c4ccco4)CC3)nc(N)c2cc1OC [prazosin],0.79%,-8.02%,-0.93%,-1.57%,1.13%
CN1C(CCl)Nc2cc(Cl)c(S(N)(=O)=O)cc2S1(=O)=O (stereo not given) [methyclothiazide],-0.11%,0.15%,1.53%,1%,2.28%
CCOc1ccn(-c2ccc(F)cc2)c(=O)c1C(=O)Nc1ccc(Oc2ccnc(N)c2Cl)c(F)c1,2.67%,1.32%,-5.33%,2.11%,-3.09%
CCCOC(C(=O)OC1CCN(C)CC1)(c1ccccc1)c1ccccc1 [propiverine],0.57%,1.63%,0.85%,-0.19%,1.89%
O=C(O)c1ccc(N2C(=O)/C(=C/c3ccc(-c4ccc([N+](=O)[O-])cc4)o3)C=C2c2ccccc2)cc1,-2.98%,-0.14%,1.72%,-6.51%,-0.18%
Oc1cc(O)c2cc(O)c(-c3cc(O)c(O)c(O)c3)[o+]c2c1 [delphinidin],-3.03%,-3.65%,-0.94%,-1.2%,-3.76%
CC(C(=O)O)c1ccc(CC2CCCC2=O)cc1 (stereo not given) [loxoprofen],0.21%,3.24%,2.9%,0.82%,2.16%
CN(C)CCCN1c2ccccc2Sc2ccc(Cl)cc21 [chlorpromazine],-0.39%,2.71%,1.5%,2.32%,7.04%
Cn1cc(-c2ccncc2)c(-c2ccc(OCc3ccc4ccccc4n3)cc2)n1,-1.42%,1.25%,1.83%,16% (active),52.4% (active)
CCc1ccc(/C=C2/SC(=S)NC2=O)cc1,-2.34%,-6.5%,-4.03%,3.21%,1.11%
C[C@@H](O)[C@H](N)C(=O)N1CCC[C@H]1C(=O)N1CCC[C@H]1C(=O)N[C@H](C(N)=O)[C@@H](C)O [rapastinel],-2.84%,-5.74%,0.55%,-1.01%,-0.06%
C=C(C)CN1CC[C@]23c4c5ccc(O)c4O[C@H]2c2[nH]c4ccccc4c2C[C@@]3(O)C1C5,1.25%,-1.87%,0.33%,0.21%,1.05%
C=CCN1CCc2cc(O)c(O)cc2[C@H](c2ccccc2)C1,1.44%,0.58%,0.35%,0.44%,-2.9%
CCC(=O)[C@@]1(C)[C@H](C)C[C@H]2[C@@H]3CCC4=CC(=O)C=C[C@]4(C)[C@H]3[C@@H](O)C[C@@]21C [rimexolone],-1.78%,-0.66%,-2.92%,0.22%,-2.54%
CN(C)c1ccc(/C=C2\CCCN=C2c2cccnc2)cc1 [DMAB-anabaseine],-2.66%,-1.76%,0.68%,4.31%,-5.07%
CC(CC(C(N)=O)(c1ccccc1)c1ccccc1)N(C)C (stereo not given) [aminopentamide],-1.11%,-1.56%,-1.71%,0.24%,-0.57%
N#CCC1(n2cc(-c3ncnc4[nH]ccc34)cn2)CN(C2CCN(C(=O)c3ccnc(C(F)(F)F)c3F)CC2)C1 [itacitinib],1.05%,1.83%,0.96%,-0.18%,-3.04%
O=C([O-])CN1CCN(CC(=O)[O-])CCN([C@H](CO)[C@H](O)CO)CCN(CC(=O)[O-])CC1.[Gd+3] (racemic) [gadobutrol],-1.29%,1.41%,0.03%,0.17%,2.16%
O=C(O)C1(C(=O)O)CCC1.[NH2-].[NH2-].[Pt+2] [carboplatin],2.35%,3.65%,4.49%,9.87%,4.39%
COc1ccc(-c2cc(=O)c3c(OC)c(OC)c(OC)c(OC)c3o2)cc1OC [nobiletin],-1.63%,-2.18%,-7.44%,-2.1%,-0.29%

SMILES,inhibition of SARS-CoV-2 cytopathic effect (1 nM),inhibition of SARS-CoV-2 cytopathic effect (8.33 nM),inhibition of SARS-CoV-2 cytopathic effect (100 nM),inhibition of SARS-CoV-2 cytopathic effect (833.33 nM),inhibition of SARS-CoV-2 cytopathic effect (10000 nM)
CC(=O)Nc1ccc(C(=O)NC(C)(C)C)cc1,-4.86%,-3.67%,-1.32%,-3.41%,-0.2%
CNS(=O)(=O)CCc1ccc2[nH]cc(C3CCN(C)CC3)c2c1 [naratriptan],-2.05%,0.47%,2.08%,-3.05%,-1.76%
CC(O)CN1CCN(CC(=O)[O-])CCN(CC(=O)[O-])CCN(CC(=O)[O-])CC1.[Gd+3] (stereo not given) [gadoteridol],0.66%,-0.76%,0.17%,0.32%,-3.99%
Cc1ccsc1/C=C/C1=NCCCN1C [morantel],-0.99%,-3.26%,-2.09%,-5.69%,-0.33%
CO/N=C(\C(=O)N[C@@H]1C(=O)N2C(C(=O)[O-])=C(C[n+]3ccn4ncccc43)CS[C@H]12)c1nsc(N)n1 [cefozopran],-1.88%,1.38%,-0.43%,-0.82%,-0.02%
CCCC(=O)C1CCN(c2ncnc3c2CN(C(=O)c2ccc(-c4ccccc4)cc2)CC3)CC1,-1.91%,-1.68%,2.34%,-0.3%,-1.38%
CC(C)C[C@H](CN)CC(=O)O,-2.46%,-1.59%,-0.55%,-0.08%,0.02%
N[C@@H]1CCCCN(c2c(F)cc3c(=O)c(C(=O)O)cn(C4CC4)c3c2Cl)C1 [besifloxacin],-2.51%,1.39%,2.41%,2.48%,2.15%
CC[C@H](CC#N)OC(=O)N[C@@H](C)c1cccc(NC(=O)Nc2ccc(-c3cnco3)c(OC)c2)c1,0.48%,4.56%,0.06%,10.2%,13.2%
O=C(NO)c1cnc(N2CCN(S(=O)(=O)c3ccc4ccccc4c3)CC2)nc1,1.24%,2.59%,2.04%,-16.4%,-22.6%
CCNC(=O)CCC/C=C\C[C@@H]1[C@@H](/C=C/[C@@H](O)CCc2ccccc2)[C@H](O)C[C@@H]1O [bimatoprost],-2.31%,-0.42%,-0.15%,-0.88%,3.04%
COc1ccc(C(=O)N2CCCc3cc(C4=NNC(=O)SC4C)ccc32)cc1OC (stereo not given),-1.28%,2.27%,0.07%,0.74%,4.36%
Nc1ccn([C@@H]2O[C@H](CO)[C@@H](O)[C@@H]2O)c(=O)n1 [cytarabine],-0.13%,2.91%,2.21%,-1%,-2.58%
CC(=O)N1CCC(NC(=O)c2ccc(F)cc2)CC1,-1.4%,-1.44%,0.95%,0.58%,0.98%
O=C(N[C@@H]1CC[C@@H](c2cccc(F)c2F)CN(CC(F)(F)F)C1=O)N1CCC(n2c(=O)[nH]c3ncccc32)CC1 [telcagepant],0.8%,6.42%,7.5%,2.53%,5.63%
O=C(O)c1ccc(-c2ccc3cc(O)c(C45CC6CC(CC(C6)C4)C5)cc3c2)cc1,5.35%,1.59%,3.64%,3.49%,5.63%
O=C(/C=C/c1ccc2c(c1)OCO2)N1CCCCC1 [ilepcimide],0.84%,0.26%,1.04%,-1.12%,0.82%
O=C(O)/C=C(/CC(=O)O)C(=O)O [cis-aconitic-acid],0.99%,0.49%,-3.45%,-2.25%,0.81%
CCN1CCCC1=O [1-ethyl-2-pyrrolidone],-1.68%,2.91%,3.54%,-0.7%,-2.48%
NC(=O)c1ccc2[nH]ccc2c1,-2.02%,0.22%,0.99%,0.03%,3.72%
